An excerpt weighted towards active compounds, which were near 7.3% of everything screened.
FLuc counter – firefly luciferase modulation, counter-screen for miR-21 project. Potency, µM (titrated, usually from 57.5 µM), for the others: top-dose activity change, negative = inhibition, hits mostly inhibitors. purified FLuc, Km substrates, luminescence inhibition. P08659. AID 588342. actives 6.9% (n = 360,000);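 also: plate controls were vehicle for no effect and reference inhibitor for full effect; nearly all actives have a fitted effect of over 55% in size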
Target sequence (P08659 whole entry, looked up): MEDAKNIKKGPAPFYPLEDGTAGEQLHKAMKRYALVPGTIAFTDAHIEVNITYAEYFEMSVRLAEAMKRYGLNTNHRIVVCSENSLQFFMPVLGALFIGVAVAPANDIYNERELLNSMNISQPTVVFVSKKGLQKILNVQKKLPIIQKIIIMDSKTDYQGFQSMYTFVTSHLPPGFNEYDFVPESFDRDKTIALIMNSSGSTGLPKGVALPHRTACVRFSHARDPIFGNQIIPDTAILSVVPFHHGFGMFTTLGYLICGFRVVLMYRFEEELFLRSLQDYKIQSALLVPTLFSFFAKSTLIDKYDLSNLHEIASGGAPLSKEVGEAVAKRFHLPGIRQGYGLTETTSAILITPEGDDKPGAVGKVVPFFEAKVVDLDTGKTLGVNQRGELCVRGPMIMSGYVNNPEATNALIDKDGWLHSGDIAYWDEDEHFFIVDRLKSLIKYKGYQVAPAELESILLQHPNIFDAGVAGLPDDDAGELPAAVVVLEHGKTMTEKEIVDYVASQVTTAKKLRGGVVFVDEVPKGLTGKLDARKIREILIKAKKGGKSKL
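Biochemical qHTS of compounds, final roughly 60 µM downward over six points, against 10 nM purified firefly luciferase using Km concentrations of substrates (10 uM D-luciferin, 10 uM ATP) in Tris acetate pH 7.5 buffer; luminescence output.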
NPC1 prom act – NPC1 promoter activation; AID 485313; Huh7 NPC1 promoter luciferase reporter, 24 h; Potency, µM (doses to about 9.22 µM), without a hit: top-dose activation, hits mostly activators; actives 2.4% (n = 320,000); also: % of control where 0% means no effect; nearly all actives have a fitted effect of over 60% in size
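In 1536-well qHTS, Huh7 cells harboring an NPC1 promoter–luciferase construct received compound for 24 h; activation was quantified by luminescence following luciferase reagent addition.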
SMN2 splice enh – SMN2 splice variant enhancement; HEK293 SMN2-luciferase splicing reporter, luminescence, 30-36 h; Potency, µM (doses to about 46.1 µM), for the others: top-dose activity change, positive = activation, usual class: activators; actives 2.8% (n = 210,000); also: % of control where 0% means no effect; nearly all actives have a fitted effect of over 55% in size
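HEK293 cells carry an SMN2 minigene-luciferase reporter in which exon 7 inclusion puts luciferase in frame. Cells were seeded at 2000 cells/well, attached for 10-12 hours, then exposed to compounds for 30-36 hours at 37C before ONE-Glo luminescence.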
Rab9 prom act – Rab9 promoter activation | Huh7 Rab9 promoter-luciferase reporter, luminescence, 24 h | Potency, µM (series often up to 9.22 µM), without a hit: at the top dose activation, negative = inhibition, hits mostly activators | actives 2.8% (n = 320,000) | AID 485297; also: % of control where 0% means no effect; nearly all actives have a fitted effect of over 60% in size
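Huh7 reporter line, Rab9 promoter upstream of luciferase. Compound exposure 24 h at 37 °C in reduced-serum medium with 10% FBS. Read-out: luminescence.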
ELG1 genotoxic – genotoxicity induction in ELG1-luciferase HEK293T cells; HEK293T ELG1-luciferase reporter, luminescence, 16 h; Potency, µM (titrated, usually from 46 µM), without a hit: at the highest dose activity change, positive = activation, usual class: activators; actives 1.3% (n = 330,000); also: % of control where 0% means no effect; nearly all actives have a fitted effect of over 60% in size
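HEK293T cells expressing luciferase-tagged ELG1 were treated with compound or DMSO for 16 hr at 37°C. Luciferase activity was then read after 30 min with ONE-Glo at room temperature; rising signal flags genetic stress.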
Luc counter – Kinase-Glo luciferase inhibition (counter-screen); actives 0.28% (n = 200,000); AID 1379; Q27757; Kinase-Glo luciferase, ATP luminescence, 8 min; Potency, µM (titrated, usually from 38.3 µM), for inactives: top-dose activity change, negative = inhibition, hits mostly inhibitors; also: % is scaled to controls: 0 for no effect and ±100 for the full control effect; nearly all actives have a fitted effect of over 60% in size
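Compound is pinned into ATP-containing buffer (10 uM ATP, imidazole pH 7.2, 7 mM MgCl2). Kinase-Glo luciferase reagent is then added. Light output is recorded following an 8-min room-temperature incubation.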
Starred values were filed as active, the others as inactive; ? = inconclusive; . = not tested or not shown; [ ] = remark or other dose. Calls follow the shape of the dose curve; as a rule, active = well fitted curve in the direction sought with a large enough effect; inconclusive = small, poorly fitted or top-dose-only effect, or another doubt; inactive = no such curve, though single readings can be large; an effect the other way counts as inactive or inconclusive. Potency is read from the fitted curve at half-maximal effect.

SMILES	FLuc counter	NPC1 prom act	SMN2 splice enh	Rab9 prom act	ELG1 genotoxic	Luc counter
Cc1c(C(=O)NCCc2ccccc2)oc2ccccc12	2.1µM*	0.79µM*	.	0.71µM*	2.1µM*	.
COc1ccc(NC2CCCN(C(=O)CN3CCOC3=O)C2)cc1 (centres undefined)	11µM*	?	.	?	?	.
Cc1oc(-c2cccc(Cl)c2)nc1CN1CCC(C(=O)NCc2ccc(F)cc2)CC1	-17%	.	-5%	.	.	.
Cc1ccccc1C(=O)Nc1cccc(-c2ccc3nncn3n2)c1	-15%	-3%	9%	15%	0%	1%
CC(C)(C)Nc1nc(Cl)nc(Nc2ccccc2)n1	7.6µM*	?	.	?	?	.
CSc1ccc(Nc2nn(-c3ccc(OC(F)(F)F)cc3)nc2C(C)=O)cc1	1%	.	-9%	.	.	.
COc1cccc(C2c3c(-c4ccccc4)n[nH]c3C(=O)N2c2ccc(C(=O)O)cc2)c1 (centres undefined)	-13%	-3%	-12%	-4%	1%	-1%
C[C@@H]1CC2C3CCC4=CC(=O)C=CC4(C)[C@@]3(F)[C@@H](O)CC2(C)[C@@]1(O)C(=O)CO (some centres undefined)	.	.	.	.	.	4%[39.9 µM]
COc1ccc(-n2nc3ccccc3n2)cc1	?	19%	7%	28%	5%	-2%
CCOc1ccc(C2C(=O)N(C3CCCCCC3)CC(=O)N2Cc2ccc(F)cc2)cc1OC (centres undefined)	-5%	.	.	.	.	.
CCCCc1c(O)nc2sc3cc(OC)ccc3n2c1=O	11µM*	17%	29%	22%	?	-4%
c1ccc(N2OCC3Cn4c(nc5ccccc54)C32)cc1 (centres undefined)	19µM*	8%	.	5%	16%	.
COc1ccc(C(=O)NNC(=O)c2ccccn2)cc1	0.085µM*	0.32µM*	2.5µM*	0.32µM*	0.15µM*	0.63µM*
Cc1cc(=O)oc2cc(NC(=O)c3cc4ccccc4o3)ccc12	-17%	?	7%	21%	?	-7%
CN(C)C(=O)c1cn(-c2ccccc2)nc1-c1cccs1	?	1%	4%	3%	4%	-1%
O=S(c1ccccc1)c1ccc2nnnn2n1 (centres undefined)	.	.	.	.	.	1%
Cc1csc(NC(=O)NCC2CCCC(CNC(=O)Nc3nc(C)cs3)C2)n1 (centres undefined)	?	3.5µM*	.	20%	-1%	.
CC(=O)c1ccc(/C=C/c2nc3ccccc3n2C)o1	5.4µM*	1.3µM*	.	1µM*	16µM*	.
CCc1cc(C(=O)NC(C)c2ccccc2)no1 (centres undefined)	2%	.	-2%	.	.	.
CC(=O)c1ccc(N2CCN(C(=O)c3cc(-c4ccc5c(c4)OCO5)nc4ccccc34)CC2)cc1	7.6µM*	6%	?	11%	-11%	-10%
Cc1cccc(NC(=O)CNC(=O)c2ccc3c(c2)OCO3)n1	-13%	-1%	.	-2%	2%	.
CCc1ccc(NC(=O)CC2C(=O)N(c3cccc(C)c3)C(=O)N2CCC(C)C)cc1 (centres undefined)	-5%	.	.	.	.	.
Cc1ccc(C(=O)NCC(c2ccco2)S(=O)(=O)c2ccccc2)cc1C (centres undefined)	-13%	.	.	.	.	.
CC1(OC(=O)C2CCCC2)C(=O)C=C2C=C(c3ccsc3)N(c3ccc(CO)cc3)C=C2C1=O (centres undefined)	.	.	-1%[9.22 µM]	.	.	-5%[7.66 µM]
O=C1CCC=C1C(O)c1ccccc1 (centres undefined)	.	.	-6%	.	.	0%
SMILES	FLuc counter	NPC1 prom act	SMN2 splice enh	Rab9 prom act	ELG1 genotoxic	Luc counter
CCCCOc1ccc(CSc2nnc(C)n2N)cc1[N+](=O)[O-]	7.6µM*	20%	.	26%	14%	-20%
CN1CCN(Cc2ccc(OCc3ccccc3)cc2)CC1	13µM*	?	-5%	?	?	0%
c1ccc(C2=NN(c3ccccc3)CC2)cc1	3.4µM*	2.8µM*	.	3.5µM*	?	.
O=C(CCC1COc2ccccc2O1)NCC1COc2ccccc2O1 (centres undefined)	0%	-3%	-18%	-1%	-1%	0%
CCOc1c(OC(C)=O)ccc(/C=C/c2ccc3cccc(OC)c3n2)c1[N+](=O)[O-]	6µM*	?	?	13%	0%	1%
Cc1noc(/C=C/c2ccccc2F)c1S(=O)(=O)N1CCC(C(=O)N(C)Cc2ccco2)CC1	1%	.	.	.	.	.
O=C(Cc1ccc(Cl)cc1)Nc1ccc(C(=O)N2CCCCC2)cc1	27µM*	10%	.	-1%	12%	.
Cc1ccccc1OCC(=O)N/N=C/c1cn(Cc2ccccc2)c2ccccc12	-1%	0%	-17%	0%	1%	-1%
CCc1ccc(CNC(=O)CSc2cc(=O)n(C)c3ccc(Cl)cc23)cc1	-7%	.	-12%	.	.	.
Cc1ccc(NC(=O)c2snc3c(=O)[nH]cnc23)cc1C	-18%	0%	-10%	-5%	5%	4%
CC(=O)c1ccc(OCCCOc2cccc3cccnc23)cc1	-12%	-9%	.	-2%	-7%	.
COc1cccc2cc(C(=O)NCc3ccco3)c(=Nc3ccc(C(=O)O)cc3)oc12	?	12%	-51%	1%	21µM*	9%
O=C(Nc1cc(C(=O)Nc2ccccc2C(=O)O)cc(C(=O)Nc2ccccc2C(=O)O)c1)c1ccccc1	3%	0%	.	-3%	23%	.
Cn1c(=O)c2c(ncn2CN2CCN(Cn3cnc4c3c(=O)n(C)c(=O)n4C)CC2)n(C)c1=O	.	.	0%[9.22 µM]	.	.	-3%[7.66 µM]
O=C1CCCC/C1=N\Nc1ccc(C2CCCCC2)cc1	1.7µM*	25%	.	?	4.6µM*	.
Cc1ccc(Cn2cccc(NC(=O)c3ccco3)c2=O)cc1	15µM*	28%	-6%	?	19%	-4%
Cc1ccc2scc(N3CCN(c4ccccc4)CC3)c(=O)c2c1	17µM*	.	.	.	.	.

Assay outcomes deposited in PubChem BioAssay by National Center for Advancing Translational Sciences (NCATS).
